# In PubChem BioAssay (NCATS):
# Values without a mark were called inactive. Results filed as inconclusive are left out. Entries that show only a call come without a potency. Active and inactive are the calls of the source. Calls come from the whole dose curve; as a rule, active = well fitted inhibition curve with a large enough effect; inconclusive = small, poorly fitted or top-dose-only effect; inactive = flat fitted curve, though single readings scatter.
# Target: Phospholipid hydroperoxide glutathione peroxidase GPX4 (Homo sapiens) (UniProt P36969)
# Assay: Primary qHTS Assay for Inhibitors of Recombinant Selenoprotein Glutathione Peroxidase 4 (GPX4) (AID 1845192); note: nearly all actives have a fitted effect of over 65% in size
# Conditions: recombinant GPX4, GR-coupled NADPH fluorescence, 15 min; series mostly up to 27.8 µM
# Outline: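 GR-coupled readout: 100 nM GR, 1 mM GSH, 0.5 mM NADPH; NADPH fluorescence (ex 340/em 450 nm) read at t=0 and after 15 min RT. GPX4 200 nM, preincubated 30 min with compound; substrate 0.5 mM CHP.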
# Sequence of Phospholipid hydroperoxide glutathione peroxidase GPX4 (Homo sapiens) (P36969 whole entry, looked up): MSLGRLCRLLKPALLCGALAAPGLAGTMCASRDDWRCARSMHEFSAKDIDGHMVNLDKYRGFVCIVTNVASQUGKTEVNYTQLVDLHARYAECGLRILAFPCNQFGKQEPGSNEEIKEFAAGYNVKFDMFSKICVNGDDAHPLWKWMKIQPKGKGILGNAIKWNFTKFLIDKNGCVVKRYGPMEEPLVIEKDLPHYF
row,SMILES,Potency
1,Cc1cccc(-c2nn3c(c2-c2ccnc4ccc(C(N)=O)cc24)CCC3)n1,inactive
2,CC(C)c1ccc2c(c1)C(=O)CC1C(C)(C(=O)O)CCCC21C (stereo not given),inactive
3,Cn1nccc1-c1ccccc1Oc1ccc(S(=O)(=O)Nc2nccs2)cc1C#N,inactive

# Target: Luciferin 4-monooxygenase (Photinus pyralis) (UniProt P08659)
# Assay: Primary firefly luciferase (FLuc) qHTS assay for identification of artifact compounds. (AID 1845220); note: nearly all actives have a fitted effect of over 60% in size
# Conditions: purified firefly luciferase, luminescence, 5 min; series mostly up to 54.1 µM
# Outline: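 In this counter-screen for luciferase artifacts, test compounds met substrate (10 uM each luciferin and ATP) before 10 nM enzyme started the reaction. Light output was measured 5 min later.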
SMILES,Potency,"activity change, negative = inhibition"
N#Cc1ccc(C2CCCc3cncn32)cc1 (stereo not given),inactive,
OC[C@H]1O[C@@H](Oc2cc(O)cc(-c3cc4ccc(O[C@@H]5O[C@H](CO)[C@@H](O)[C@H](O)[C@H]5O)cc4o3)c2)[C@H](O)[C@@H](O)[C@@H]1O,inactive,
O=C(OC[C@H]1O[C@H](O[C@]2(CO)O[C@H](CO)[C@@H](O)[C@@H]2O)[C@H](O)[C@@H](O)[C@@H]1O)c1ccc(O)cc1,inactive,
CC1(C)CC[C@]2(C(=O)O)CC[C@]3(C)C(=CCC4[C@@]5(C)CC[C@H](O[C@@H]6O[C@H](C(=O)O)[C@@H](O)[C@H](O[C@@H]7O[C@H](CO)[C@H](O)[C@H](O)[C@H]7O)[C@H]6O[C@@H]6O[C@H](CO)[C@@H](O)[C@H](O)[C@H]6O)C(C)(C)C5CC[C@]43C)[C@@H]2C1 (stereo not given in full),,-14.9% [at 6.45 µM]
COc1c2ccoc2nc2c(OC)c(O[C@@H]3O[C@@H](C)[C@H](O)[C@@H](O[C@@H]4O[C@H](CO)[C@@H](O)[C@H](O)[C@H]4O)[C@H]3OC(C)=O)ccc12,inactive,
C/C=C1\[C@H](O[C@@H]2O[C@H](CO)[C@@H](O)[C@H](O)[C@H]2O)OC=C(C(=O)OCCc2ccc(O)cc2)[C@H]1CC(=O)OCCc1ccc(O)cc1,inactive,
Nc1ncnc2c1C(=O)N(c1ccc(C3CCC(CC(=O)O)CC3)cc1)CCO2 (stereo not given),inactive,
CC1=CCC2C(C)(C)CCCC2(C)C1CC12OC1C(O)C(CO)=CC2O (stereo not given),inactive,
CCOC(=O)C1=C(N)Oc2ccc(Cl)cc2C1C(C#N)C(=O)OCC (stereo not given),inactive,
Cc1cn(-c2cc(NC(=O)c3ccc(C)c(Nc4nccc(-c5cnccn5)n4)c3)cc(C(F)(F)F)c2)cn1,inactive,
COc1cc2c(cc1O)CC(O)(CO)C(CO)C2c1ccc(OC2OC(CO)C(O)C(O)C2O)c(OC)c1 (stereo not given),inactive,
C=C1CC[C@@H]2[C@](C)(CO)[C@H](O[C@@H]3O[C@H](CO)[C@@H](O)[C@H](O)[C@H]3O)CC[C@@]2(C)[C@@H]1C/C=C1/C(=O)OC[C@H]1O,inactive,
COc1ccc2[nH]c(S(=O)Cc3ncc(C)c(OC)c3C)nc2c1 (stereo not given),inactive,
O=C(NCCN1CCCC1)c1cc(-c2ccc(CN3CCOCC3)cc2)nc2ccc(F)cc12,inactive,
CN[C@H](CNC(=O)N1CCC[C@@H]([C@@H](OCCNC(=O)OC)c2cccc(Cl)c2)C1)C[C@H]1CCCOC1,inactive,
CCC(C)(C)C1CCc2c(sc(NC(=O)c3ccc(Br)cc3)c2C#N)C1 (stereo not given),inactive,
CCC(C)C(N)C(=O)NCCN1CCOCC1 (stereo not given),inactive,
CN(C)c1ccc(C2O[C@@H](c3ccccc3)C[C@H](c3ccccc3)O2)cc1 (stereo not given in full),inactive,
CCC(C)/C=C(C)/C=C/C1=CC2=C(Cl)C(=O)C(C)(OC(C)=O)C(=O)C2=CN1C(CCCN=C(N)N)C(=O)O (stereo not given),inactive,
CC1(C)O[C@H]2CC(=O)OC[C@@]23C1=C(O)C(=O)[C@]1(C)C3CC[C@@]2(C)[C@H](c3ccoc3)OC(=O)[C@H]3O[C@]321 (stereo not given in full),inactive,
CC(C)=CCC/C(C)=C/CO[C@@H]1O[C@H](CO[C@@H]2O[C@@H](CO)[C@H](O)[C@H]2O)[C@@H](O)[C@H](O)[C@H]1O,inactive,
CC(C)CC(=O)NCCn1cc(C(=O)O)c(=O)cc1C(O)c1ccccc1 (stereo not given),inactive,
COc1cc(Nc2nc3ccccc3nc2NS(=O)(=O)c2cccc(NC(=O)c3ccc(C)c(OC)c3)c2)cc(OC)c1,inactive,
CC1(C)CC[C@]2(C(=O)O[C@@H]3O[C@H](CO)[C@@H](O)[C@H](O)[C@H]3O)CC[C@]3(C)C(=CCC4[C@@]5(C)CC[C@H](O[C@@H]6O[C@H](C(=O)O)[C@@H](O)[C@H](O)[C@H]6OC6OC(CO)C(O)C(O)C6O)C(C)(C)C5CC[C@]43C)[C@@H]2C1 (stereo not given in full),,1.1% [at 11.6 µM]
CCN1CCN(C(=O)N[C@@H](C(=O)N[C@@H]2C(=O)N3[C@@H]2SC(C)(C)[C@@H]3C(=O)O)c2ccccc2)C(=O)C1=O,inactive,
CCC(C)/C=C(C)/C=C/C1=CC2=C(Cl)C(=O)C(C)(OC(C)=O)C(=O)C2=CN1CCCCC(N)C(=O)O (stereo not given),inactive,
C=C(C(=O)O)[C@@H]1CC[C@@]2(C)CCC[C@@](C)(O)[C@@H]2C1,inactive,
